Experimental data from PubChem BioAssay (Tox21).
Results filed as inconclusive are left out. The source made the active and inactive calls. Unless noted, calls follow the shape of the dose curve; as a rule, active = well fitted curve in the direction sought with a large enough effect in the repeat runs; inconclusive = weak or mixed curves; inactive = flat fitted curve, though single readings scatter.

Experiments:
[1] = qHTS assay to test for compound auto fluorescence at 535 nm (green) in HEK293 cells (AID 720680)
[2] = qHTS assay to test for compound auto fluorescence at 460 nm (blue) in HEK293 cell free culture (AID 720681)
Outline: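 Test compounds were pinned into cell-free culture medium (DMEM with 10% FBS) and fluorescence was read directly at Ex/Em 405/460 nm. Signals were expressed as fluorescence equivalents of triamterene, with DMSO vehicle as control.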

[3] = qHTS assay to test for compound auto fluorescence at 535 nm (green) in HEK293 cell free culture (AID 720682)
Outline: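 Green-label autofluorescence (485 nm excitation, 535 nm emission) measured on compound added to cell-free culture medium (DMEM, 10% FBS). Output is expressed relative to fluorescein.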

[4] = qHTS assay to test for compound auto fluorescence at 590 nm (red) in HEK293 cell free culture (AID 720683)
Outline: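 Tox21 10K library compounds were pinned into cell-free DMEM with 10% FBS and fluorescence was read at excitation 540 nm. Activity is expressed as Rose Bengal sodium equivalency.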

[5] = qHTS assay to test for compound auto fluorescence at 590 nm (red) in HepG2 cell free culture (AID 720684)
Outline: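 Readout: intrinsic compound fluorescence at 590 nm emission after 540 nm excitation, scaled to Rose Bengal sodium. Matrix was cell-free MEM with 10% FBS; DMSO vehicle wells served as control.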

[6] = qHTS assay to test for compound auto fluorescence at 460 nm (blue) in HepG2 cell free culture (AID 720685)
Outline: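 Cell-free plates of MEM plus 10% FBS received 23 nL compound or DMSO vehicle; blue-channel (405/460 nm) intensity scored against triamterene as reference fluorophore.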

[7] = qHTS assay to test for compound auto fluorescence at 535 nm (green) in HepG2 cell free culture (AID 720686)
[8] = qHTS assay to test for compound auto fluorescence at 460 nm (blue) in HepG2 cells (AID 720687)
Outline: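 Cells (2,000/well in MEM with 10% FBS) attached overnight at 37 C, then were exposed to compound or DMSO for 1 hr at 37 C, 5% CO2. Fluorescence read at Ex/Em 405/460 nm, expressed as triamterene-equivalent signal.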

[9] = target: Glucocorticoid receptor (Homo sapiens) (UniProt P04150); assay: qHTS assay to identify small molecule agonists of the glucocorticoid receptor (GR) signaling pathway (AID 720691; active = well fitted activation curve with a large enough effect in the signal ratio in the repeat runs, not every such curve was filed as active; the % refers to the signal ratio)
Sequence of Glucocorticoid receptor (Homo sapiens) (P04150 whole entry, looked up): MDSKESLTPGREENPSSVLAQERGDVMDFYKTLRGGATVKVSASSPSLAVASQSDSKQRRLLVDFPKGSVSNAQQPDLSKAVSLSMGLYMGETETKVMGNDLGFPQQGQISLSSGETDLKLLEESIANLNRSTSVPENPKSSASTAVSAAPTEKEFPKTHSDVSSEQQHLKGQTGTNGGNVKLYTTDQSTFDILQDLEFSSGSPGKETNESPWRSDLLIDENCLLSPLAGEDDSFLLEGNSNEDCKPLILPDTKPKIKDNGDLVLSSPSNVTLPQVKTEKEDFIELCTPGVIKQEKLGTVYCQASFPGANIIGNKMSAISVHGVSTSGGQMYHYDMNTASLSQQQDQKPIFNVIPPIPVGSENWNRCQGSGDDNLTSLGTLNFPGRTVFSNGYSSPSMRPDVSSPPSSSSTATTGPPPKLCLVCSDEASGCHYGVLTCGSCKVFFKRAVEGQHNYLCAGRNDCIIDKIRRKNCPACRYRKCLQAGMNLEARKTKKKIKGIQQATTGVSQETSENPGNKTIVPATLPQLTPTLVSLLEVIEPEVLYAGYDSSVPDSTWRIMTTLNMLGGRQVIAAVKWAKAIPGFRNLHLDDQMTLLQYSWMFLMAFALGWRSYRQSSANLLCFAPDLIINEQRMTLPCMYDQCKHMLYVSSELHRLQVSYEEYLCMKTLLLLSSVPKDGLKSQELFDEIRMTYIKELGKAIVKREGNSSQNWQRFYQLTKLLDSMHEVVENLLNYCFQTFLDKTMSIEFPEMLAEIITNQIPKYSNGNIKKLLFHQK
Outline: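 HeLa GR-bla reporter line; cells pre-incubated 4 h, compound in DMSO 18 h at 37 C; LiveBLAzer B/G FRET substrate 2 h RT; fluorescence intensity read-out.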

[10] = target: Glucocorticoid receptor (Homo sapiens) (UniProt P04150); assay: qHTS assay to identify small molecule antagonists of the glucocorticoid receptor (GR) signaling pathway (AID 720692; active = well fitted inhibition curve with a large enough effect in the signal ratio in the repeat runs, not every such curve was filed as active; the % refers to the signal ratio)
Outline: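 Read-out: beta-lactamase FRET substrate fluorescence, 2 h at room temperature, in HeLa cells stably carrying a GRE-driven bla reporter. Compounds were co-incubated with 5 nM dexamethasone agonist (final) for 18 h at 37 C.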

Measured: Potency

CCCC1COC(Cn2cncn2)(c2ccc(Cl)cc2Cl)O1 (stereo not drawn)
inactive: [1] | [2] | [3] | [4] | [5] | [6] | [7] | [8] | [9] | [10]

C[C@]12CC[C@H]3[C@@H](CC[C@@]45O[C@@H]4C(O)=C(C#N)C[C@]35C)[C@@H]1CC[C@@H]2O
inactive: [1] | [2] | [3] | [4] | [5] | [6] | [7] | [8]

C1CC2OC2CC1C1CO1 (stereo not drawn)
inactive: [1] | [2] | [3] | [4] | [5] | [6] | [7] | [8]

Cc1cccc([N+](=O)[O-])c1
inactive: [1] | [2] | [3] | [4] | [5] | [6] | [7] | [8] | [9]

OCCN(CCO)CCO
inactive: [1] | [2] | [3] | [4] | [5] | [6] | [7] | [8]

ClCc1cccnc1
inactive: [1] | [2] | [3] | [4] | [5] | [6] | [7] | [8] | [9] | [10]

O=[N+]([O-])c1ccccc1
inactive: [1] | [2] | [3] | [4] | [5] | [6] | [7] | [8] | [9] | [10]

CCN(CC)CCO
inactive: [1] | [2] | [3] | [4] | [5] | [6] | [7] | [8] | [9] | [10]

c1ccc2c(c1)Oc1ccccc1O2
inactive: [1] | [2] | [3] | [4] | [5] | [6] | [7] | [8] | [9] | [10]

Nc1ccc(Br)cc1
inactive: [1] | [2] | [3] | [4] | [5] | [6] | [7] | [8] | [9]

CCC(C)(CC)c1cc(NC(=O)c2c(OC)cccc2OC)on1
inactive: [1] | [2] | [3] | [4] | [5] | [6] | [7] | [8]

CN=C=S
inactive: [1] | [2] | [3] | [4] | [5] | [6] | [7] | [8]

CCCCCCCCCl
inactive: [1] | [2] | [3] | [4] | [5] | [6] | [7] | [8] | [9] | [10]

Clc1ccccc1Cl
inactive: [1] | [2] | [3] | [4] | [5] | [6] | [7] | [8] | [9] | [10]

CC(C)(C)OOC(C)(C)C
inactive: [1] | [2] | [3] | [4] | [5] | [6] | [7] | [8] | [9] | [10]

C=CCO
inactive: [1] | [2] | [3] | [4] | [5] | [6] | [7] | [8] | [9] | [10]

CC1OC(C)OC(C)O1 (stereo not drawn)
inactive: [1] | [2] | [3] | [4] | [5] | [6] | [7] | [8]

Clc1ccc(Cl)cc1
inactive: [1] | [2] | [3] | [4] | [5] | [6] | [7] | [8] | [9] | [10]

CC(C)C1(C)N=C(c2nc3ccccc3cc2C(=O)O)NC1=O (stereo not drawn)
inactive: [1] | [2] | [3] | [4] | [5] | [6] | [7] | [8] | [9] | [10]

CC(C)OC(=O)Nc1ccccc1
inactive: [1] | [2] | [3] | [4] | [5] | [6] | [7] | [8]

CC(C)NC(=O)N1CC(=O)N(c2cc(Cl)cc(Cl)c2)C1=O
inactive: [1] | [2] | [3] | [4] | [5] | [6] | [7] | [8]

O=c1ccc(=O)[nH][nH]1
inactive: [1] | [2] | [3] | [4] | [5] | [6] | [7] | [8]

CCNc1nc(NC(C)C)nc(SC)n1
inactive: [1] | [2] | [3] | [4] | [5] | [6] | [7] | [8]

O=C1CCCN1
inactive: [1] | [2] | [3] | [4] | [5] | [6] | [7] | [8] | [9] | [10]

CCc1cccc(C)c1N(C(=O)CCl)C(C)COC (stereo not drawn)
inactive: [1] | [2] | [3] | [4] | [5] | [6] | [7] | [8]

Cc1cc(-c2cc(C)c(N)c(C)c2)cc(C)c1N
inactive: [1] | [2] | [3] | [4] | [5] | [6] | [7] | [8] | [9]

CCC[CH2][Sn]([Cl])([Cl])[Cl]
inactive: [1] | [2] | [3] | [4] | [5] | [6] | [7] | [8] | [9]

CCNc1nc(NC(C)(C)C)nc(SC)n1
inactive: [1] | [2] | [3] | [4] | [5] | [6] | [7] | [8] | [9] | [10]

Nc1c(Cl)c(Cl)nc(C(=O)O)c1Cl
inactive: [1] | [2] | [3] | [4] | [5] | [6] | [7] | [8] | [9] | [10]

Cc1ccc(N)cc1Cl
inactive: [1] | [2] | [3] | [4] | [5] | [6] | [7] | [8]

COCCl
inactive: [1] | [2] | [3] | [4] | [5] | [6] | [7] | [8] | [9] | [10]

OC(O)C(Cl)(Cl)Cl
inactive: [1] | [2] | [3] | [4] | [5] | [6] | [7] | [8]

CCOP(OCC)OCC
inactive: [1] | [2] | [3] | [4] | [5] | [6] | [7] | [8]

CC(C)(Cl)Cl
inactive: [1] | [2] | [3] | [4] | [5] | [6] | [7] | [8] | [9] | [10]

CN(N=O)c1ccccc1
inactive: [1] | [2] | [3] | [4] | [5] | [6] | [7] | [8] | [9] | [10]

CCC12COCN1COC2
inactive: [1] | [2] | [3] | [4] | [5] | [6] | [7] | [8]

[N-]=[N+]=[N-]
inactive: [1] | [2] | [3] | [4] | [5] | [6] | [7] | [8] | [9] | [10]

COC(=O)NC(=S)Nc1ccccc1NC(=S)NC(=O)OC
inactive: [1] | [2] | [3] | [4] | [5] | [6] | [7] | [8] | [9] | [10]

CCN(CC)c1ccccc1
inactive: [1] | [2] | [3] | [4] | [5] | [6] | [7] | [8] | [9] | [10]

COC(=O)c1ccccc1N
inactive: [1] | [2] | [3] | [4] | [5] | [6] | [7] | [8] | [9] | [10]

NCCc1ccc(O)cc1
inactive: [1] | [2] | [3] | [4] | [5] | [6] | [7] | [8] | [9] | [10]

CCOP(=S)(OCC)SCCSCC
inactive: [1] | [2] | [3] | [4] | [5] | [6] | [7] | [8] | [9] | [10]

O=c1[nH]c2ccccc2c(=O)o1
inactive: [1] | [2] | [3] | [4] | [5] | [6] | [7] | [8] | [9] | [10]

O=C(O)c1ccccn1
inactive: [1] | [2] | [3] | [4] | [5] | [6] | [7] | [8] | [9] | [10]

CCOC(=O)c1ccccc1C(=O)OCC
inactive: [1] | [2] | [3] | [4] | [5] | [6] | [7] | [8] | [9] | [10]

Cc1ccccc1O
inactive: [1] | [2] | [3] | [4] | [5] | [6] | [7] | [8] | [9] | [10]

O=C(NC(=O)c1c(F)cccc1F)Nc1cc(Cl)c(OC(F)(F)C(F)C(F)(F)F)cc1Cl (stereo not drawn)
inactive: [1] | [2] | [3] | [4] | [5] | [6] | [7] | [8] | [9] | [10]

CC1C=[C-]C=C1.[C-]#[O+].[C-]#[O+].[C-]#[O+].[Mn]
inactive: [1] | [2] | [3] | [4] | [5] | [6] | [7] | [8] | [9] | [10]

COP(N)(=O)SC (stereo not drawn)
inactive: [1] | [2] | [3] | [4] | [5] | [6] | [7] | [8] | [9] | [10]

O=c1[nH]c(=O)[nH]c(=O)[nH]1
inactive: [1] | [2] | [3] | [4] | [5] | [6] | [7] | [8] | [9] | [10]

CC(C)N1C(=O)c2ccccc2NS1(=O)=O
inactive: [1] | [2] | [3] | [4] | [5] | [6] | [7] | [8] | [9] | [10]

Nc1ccccc1C(=O)O
inactive: [1] | [3] | [4] | [5] | [6] | [7] | [8]

c1ccc(OP(Oc2ccccc2)Oc2ccccc2)cc1
inactive: [1] | [2] | [3] | [4] | [5] | [6] | [7] | [8] | [9] | [10]

O=NN1CCCC1
inactive: [1] | [2] | [3] | [4] | [5] | [6] | [7] | [8] | [9] | [10]
